This is an account of results in PubChem BioAssay (NCI).

The panel holds about 83,000 compounds, 20% with a hit somewhere; the sample as a whole holds those more often.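 Each cell line was grown in a 96-well plate and treated with one concentration of compound for 48 hours. Values below 10 were considered active.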 A number with no mark means an inactive call. Activity calls are given as the source filed them.

Among the test systems are NCI-H23 lung; NCI-H226 lung; NCI-H322M lung; HOP-62 NSCLC; NCI-H460 lung; HOP-92 NSCLC; NCI-H522 lung; A549/ATCC NSCLC; 786-0 renal; DU-145 prostate; K-562 leukemia; MALME-3M melanoma; MDA-MB-231 breast; RXF 393 renal; SF-268 CNS; SF-295 CNS; SF-539 CNS; UACC-257 melanoma; M14 melanoma.
Holding throughout (test): NCI-60 one-dose screen, 48 h (100 = growth as untreated, 0 = no growth, -100 = all killed)
Common to all, as to settings: 10 µM unless noted

With `COc1ccc(-c2cc(-c3nnc(SCC(=O)Nc4ccc(/C(C)=N\O)cc4)n3-c3ccccc3)c3cc(OC)ccc3n2)cc1`, the growth in the test on NCI-H23 lung is 86.4%; with NCI-H226 lung it was 86.1%; in the test on NCI-H322M lung, 79%; with HOP-62 NSCLC, 79.4%; in the test with NCI-H460 lung, 83.9%; in the test with HOP-92 NSCLC it was 78.4%. Further, the growth was 35.1% in the test on NCI-H522 lung; 51.2% in the test on A549/ATCC NSCLC; 83.5% with 786-0 renal; 85% in the test with DU-145 prostate; 48% with K-562 leukemia; 105% in the test with MALME-3M melanoma. The growth is 46.1% with MDA-MB-231 breast; 83.6% with RXF 393 renal; 71.4% with SF-268 CNS; 80.3% in the test with SF-295 CNS; 82.6% with SF-539 CNS; 71% in the test on UACC-257 melanoma. Besides, the growth in the test on M14 melanoma was 70.1%.

With `NC(=O)c1ccc2nc3c(n2c1)C(=O)C(=O)c1ccccc1-3`, the growth in the test with NCI-H23 lung is -38.3% (active); in the test with NCI-H226 lung, -49.7% (active); in the test with NCI-H322M lung, -98.2% (active); in the test with HOP-62 NSCLC it was -87.8% (active); in the test with NCI-H460 lung, -50.7% (active); in the test on HOP-92 NSCLC it was -80.9% (active). Also, the growth in the test on NCI-H522 lung was -48.9% (active); in the test with A549/ATCC NSCLC, -43.1% (active); in the test with 786-0 renal it was -99.4% (active); in the test with DU-145 prostate, -96.3% (active); with K-562 leukemia it was -28.2% (active); in the test on MALME-3M melanoma, -97.3% (active). In addition, the growth was -17.3% (active) with MDA-MB-231 breast; -96.5% (active) in the test with RXF 393 renal; -70.2% (active) in the test on SF-268 CNS; -98.7% (active) in the test with SF-295 CNS; -98.5% (active) in the test on SF-539 CNS; -98.3% (active) in the test with UACC-257 melanoma. Moreover, in the test with M14 melanoma, the growth was -88% (active).

On to `COCCc1n(Cc2ccc3ccccc3c2)c2ccccc2[n+]1Cc1ccc2ccccc2c1`, for which the growth in the test on NCI-H23 lung was -24.3% (active); in the test on NCI-H226 lung, -7.12% (active); in the test on NCI-H322M lung it was 5.25% (active); with HOP-62 NSCLC, -19.1% (active); with NCI-H460 lung, -65.3% (active); in the test with HOP-92 NSCLC, -53.1% (active). The growth with NCI-H522 lung was -54.4% (active); in the test with A549/ATCC NSCLC it was 4.72% (active); in the test with 786-0 renal, -94.3% (active); in the test with DU-145 prostate it was 2.65% (active); in the test on K-562 leukemia, -67.8% (active); in the test with MALME-3M melanoma, -69.5% (active). Further, the growth in the test with MDA-MB-231 breast is -74.7% (active); in the test with RXF 393 renal it was -44.3% (active); in the test with SF-268 CNS, -58.4% (active); with SF-295 CNS, -32.7% (active); in the test on SF-539 CNS it was -8.99% (active); in the test with UACC-257 melanoma, -29.3% (active). For the same compound, in the test with M14 melanoma, the growth is -72.2% (active).

`C=C1C(=O)O[C@H]2[C@H]1CC/C(COC(=O)n1ccnc1)=C\CC[C@@]1(C)O[C@@H]21`: the growth in the test with NCI-H23 lung was 91.1%; with NCI-H226 lung it was 92.4%; in the test with NCI-H322M lung it was 113%; in the test on HOP-62 NSCLC, 92.5%; in the test with NCI-H460 lung, 104%; in the test on HOP-92 NSCLC, 94.4%. The growth with NCI-H522 lung was 31.9%; in the test on A549/ATCC NSCLC, 93%; in the test on 786-0 renal, 102%; in the test with DU-145 prostate, 96.8%; in the test on K-562 leukemia, 86.7%; with MALME-3M melanoma it was 90.8%. Moreover, the growth is 95.9% in the test with MDA-MB-231 breast; 102% in the test with RXF 393 renal; 110% with SF-268 CNS; 100% in the test with SF-295 CNS; 102% in the test with SF-539 CNS; 90.7% in the test with UACC-257 melanoma. In the test on M14 melanoma, the growth is 84.3%.

For the compound `NS(=O)(=O)c1ccc(N2Cc3cc(Cl)ccc3OC3=C2C(=O)N(CC2CCCCC2)C3=O)cc1`, the growth in the test with NCI-H23 lung was -36.5% (active); in the test on NCI-H226 lung it was -23.5% (active); in the test with NCI-H322M lung it was 65.4%; in the test with HOP-62 NSCLC it was -60.9% (active); in the test on NCI-H460 lung, -55.1% (active); in the test with HOP-92 NSCLC, -76.6% (active). Besides, the growth with NCI-H522 lung is -68.6% (active); in the test on A549/ATCC NSCLC, -43.5% (active); in the test with 786-0 renal it was -84.7% (active); in the test on DU-145 prostate it was -94% (active); in the test on K-562 leukemia, -38% (active); in the test with MALME-3M melanoma it was -77% (active). Also, the growth is -74.5% (active) with MDA-MB-231 breast; -89.7% (active) in the test on RXF 393 renal; -83.9% (active) in the test with SF-268 CNS; -19.3% (active) with SF-295 CNS; -99.4% (active) in the test on SF-539 CNS; -79% (active) in the test on UACC-257 melanoma. In addition, in the test on M14 melanoma, the growth is -67.7% (active).

In the case of `O=C1C(Cl)=C(Nc2ccc3c(c2NC2=C(Cl)C(=O)c4ccccc4C2=O)C(=O)c2ccccc2C3=O)C(=O)c2ccccc21`, the growth in the test on NCI-H23 lung is -3.56% (active); with NCI-H226 lung, 36.9%; in the test on NCI-H322M lung, 46.9%; with HOP-62 NSCLC, 39.5%; in the test with NCI-H460 lung, 10.4%; in the test on HOP-92 NSCLC it was 61.4%. Also, the growth with NCI-H522 lung was 12.4%; in the test on A549/ATCC NSCLC, -31.8% (active); with 786-0 renal it was 48.5%; in the test with DU-145 prostate it was -83.9% (active); in the test on K-562 leukemia, 16.6%; in the test on MALME-3M melanoma it was -85.1% (active). Besides, the growth with MDA-MB-231 breast is 14.6%; in the test on RXF 393 renal, 48.5%; with SF-268 CNS it was 39.5%; in the test on SF-295 CNS, 23.8%; in the test with SF-539 CNS, 15%; in the test on UACC-257 melanoma, -20.4% (active). The growth in the test with M14 melanoma is -64.8% (active).

`C[C@]12CC[C@@H]3c4ccc(O)cc4CC[C@H]3[C@@H]1C[C@H](O)C2`: the growth in the test with NCI-H23 lung was 100%; in the test with NCI-H226 lung it was 104%; in the test on NCI-H322M lung, 89.5%; with HOP-62 NSCLC, 72.8%; in the test on NCI-H460 lung, 74.3%; with HOP-92 NSCLC, 86.1%. Further, the growth in the test with NCI-H522 lung is 54.6%; in the test with A549/ATCC NSCLC it was 49.5%; in the test with 786-0 renal, 88.1%; with DU-145 prostate it was 93.9%; in the test on K-562 leukemia it was 19.7%; with MALME-3M melanoma, 80.5%. The growth with MDA-MB-231 breast is 64.6%; in the test with RXF 393 renal, 100%; in the test on SF-268 CNS, 78.4%; in the test on SF-295 CNS, 87.3%; in the test with SF-539 CNS it was 73.5%; in the test with UACC-257 melanoma, 78.5%. For the same compound, in the test on M14 melanoma, the growth is 52.7%.

`O=C(O)c1cc(N=Nc2ccc(-c3ccc(N=Nc4c(S(=O)(=O)O)cc5ccc(Nc6ccccc6)cc5c4O)cc3)cc2)ccc1O`: the growth was 92.6% with NCI-H23 lung; 116% in the test on NCI-H226 lung; 94.5% in the test on NCI-H322M lung; 94.6% in the test on HOP-62 NSCLC; 113% in the test on NCI-H460 lung; 114% in the test on HOP-92 NSCLC. The growth was 89.7% in the test with NCI-H522 lung; 104% in the test on A549/ATCC NSCLC; 106% in the test with 786-0 renal; 109% with DU-145 prostate; 91.3% in the test on K-562 leukemia; 86% with MALME-3M melanoma. Also, the growth was 98% in the test on MDA-MB-231 breast; 112% in the test with RXF 393 renal; 93.1% in the test on SF-268 CNS; 99.7% in the test with SF-295 CNS; 108% in the test with SF-539 CNS; 107% in the test with UACC-257 melanoma. Besides, the growth in the test with M14 melanoma is 106%.
